Experimental data: the supplement of paper PMC13380429

Test system: Vero E6 infected with SARS-CoV-2
Test: inhibition of SARS-CoV-2 cytopathic effect; higher = more antiviral protection, active = above 15
Conditions: 48 h

Measured: inhibition of SARS-CoV-2 cytopathic effect

CCC[C@H](Nc1nc(-c2ccc(NC(=O)NCC)c(OC)c2)ncc1C)c1cccnc1
inactive: 1 nM 0.07% | 8.33 nM -1.4% | 100 nM -1.33% | 833.33 nM -0.69% | 10000 nM -2.7%

O=C(c1ccccn1)c1cnn2c(-c3ccncc3)ccnc12 [ocinaplon]
inactive: 1 nM 0.32% | 8.33 nM -1.43% | 100 nM -0.52% | 833.33 nM -3.04% | 10000 nM -0.62%

COc1ccc(NS(=O)(=O)c2ccc(I)cc2)cc1N1CCN(C)CC1
inactive: 1 nM 0.59% | 8.33 nM -5.4% | 100 nM 0.99% | 833.33 nM 0.95% | 10000 nM -1.3%

CC(=O)N1CCC(C(=O)N(CCCN2CCC(Cc3ccc(C(N)=O)cc3)CC2)c2ccc(C)c(Cl)c2)CC1
inactive: 1 nM 0.74% | 8.33 nM -0.02% | 100 nM -0.6% | 833.33 nM 0.17% | 10000 nM 2.52%

N#Cc1cc(F)cc(-c2nc(-c3ccc(F)cn3)no2)c1
inactive: 1 nM 0.6% | 8.33 nM 2.48% | 100 nM 1.15% | 833.33 nM -0.25% | 10000 nM 2.97%

CC(=O)O[C@H]1C(=O)[C@@]2(C)[C@H]([C@H](OC(=O)c3ccccc3)[C@]3(O)C[C@H](OC(=O)[C@H](O)[C@@H](NC(=O)c4ccccc4)c4ccccc4)C(C)=C1C3(C)C)[C@]1(OC(C)=O)CO[C@@H]1C[C@@H]2O [paclitaxel]
inactive: 1 nM -2.42% | 8.33 nM -0.27% | 100 nM -2.39% | 833.33 nM -4.55% | 10000 nM -2.64%
